The record followed here is PubChem BioAssay (NCI).

Molecules are shown by their SMILES. Compounds without any hit were thinned out: in the full panel of roughly 83,000, 20% have a hit.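 Assay: single dose, 48 h. Readout: percent growth (0 = no net growth; negative = cell death). Active: <10.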 Unmarked numbers belong to inactive results. The source made the active and inactive calls.

Test systems include NCI-H23 lung; NCI-H226 lung; NCI-H322M lung; HOP-62 NSCLC; NCI-H460 lung; HOP-92 NSCLC; NCI-H522 lung; A549/ATCC NSCLC; 786-0 renal; COLO 205 colon; DU-145 prostate; K-562 leukemia; MALME-3M melanoma; MDA-MB-231 breast; RXF 393 renal; SF-268 CNS; SF-295 CNS; SF-539 CNS; UACC-257 melanoma; M14 melanoma.
Common to all, as to experiment: NCI-60 one-dose screen, 48 h (100 = growth as untreated, 0 = no growth, -100 = all killed)
Holding throughout (conditions): 10 µM

In the case of `COc1cc2cc(OC(C)=O)c3cc4c(cc3c2c(OC)c1OC)OCO4`, the growth in the experiment with NCI-H23 lung was 91.9%; in the experiment with NCI-H226 lung, 94.7%; with NCI-H322M lung, 95.4%; with HOP-62 NSCLC, 91.5%; in the experiment with NCI-H460 lung it was 103%; in the experiment on HOP-92 NSCLC it was 96.3%. Further, the growth is 97.6% in the experiment on NCI-H522 lung; 106% with A549/ATCC NSCLC; 106% in the experiment on 786-0 renal; 106% with COLO 205 colon; 98.8% in the experiment with DU-145 prostate; 107% with K-562 leukemia. In addition, the growth with MALME-3M melanoma is 98.4%; in the experiment on MDA-MB-231 breast, 108%; in the experiment with RXF 393 renal, 94.6%; in the experiment on SF-268 CNS, 97.9%; with SF-295 CNS, 93%; in the experiment with SF-539 CNS, 103%. Further, the growth is 105% with UACC-257 melanoma and 96.5% with M14 melanoma.
With `CCN1C(=O)/C(=C/C=C/N(C)c2ccccc2)SC1=S`, the growth is 92.9% with NCI-H23 lung; 66.4% in the experiment with NCI-H226 lung; 94.6% with NCI-H322M lung; 36.2% with HOP-62 NSCLC; 94.7% in the experiment on NCI-H460 lung; 103% in the experiment on HOP-92 NSCLC. Further, the growth in the experiment on NCI-H522 lung is 60.9%; in the experiment with A549/ATCC NSCLC, 82.8%; in the experiment with 786-0 renal it was 79.8%; in the experiment with COLO 205 colon, 104%; in the experiment with DU-145 prostate it was 88.8%; with K-562 leukemia, 79.1%. The growth is 86.4% with MALME-3M melanoma; 94.2% with MDA-MB-231 breast; 90.3% in the experiment with RXF 393 renal; 65.7% in the experiment with SF-268 CNS; 54.8% in the experiment with SF-295 CNS; 92.3% in the experiment on SF-539 CNS. Further, the growth with UACC-257 melanoma is 97.7%; in the experiment with M14 melanoma, 101%.
For `CC(C)NC(=O)OCc1c(COC(=O)NC(C)C)c(-c2ccc(Cl)c(Cl)c2)n2c1SCC2`, the growth in the experiment with NCI-H23 lung was 38.6%; in the experiment on NCI-H226 lung, -43.7% (active); with NCI-H322M lung, 51.4%; in the experiment with HOP-62 NSCLC, 28.7%; in the experiment with NCI-H460 lung it was 13.3%; with HOP-92 NSCLC, 50.8%. The growth in the experiment with NCI-H522 lung is 32%; with A549/ATCC NSCLC, 55.3%; with 786-0 renal, 19%; with COLO 205 colon, 53.6%; in the experiment with DU-145 prostate it was 41.6%; in the experiment with K-562 leukemia, 34.1%. Also, the growth with MALME-3M melanoma was 62.9%; in the experiment with RXF 393 renal, 6.56% (active); in the experiment with SF-295 CNS it was 27.3%; with SF-539 CNS it was 32%; in the experiment on UACC-257 melanoma, 32.3%; in the experiment with M14 melanoma it was 50.3%.
In the case of `COC(=O)C(C)Oc1ccc(OC#N)cc1` (centres undefined), the growth with NCI-H23 lung was 95%; in the experiment with NCI-H226 lung it was 97.3%; in the experiment with NCI-H322M lung, 100%; in the experiment on HOP-62 NSCLC, 98.2%; with NCI-H460 lung, 103%; with HOP-92 NSCLC it was 95.3%. Further, the growth is 103% in the experiment with NCI-H522 lung; 99.4% with A549/ATCC NSCLC; 102% in the experiment on 786-0 renal; 107% with COLO 205 colon; 105% in the experiment on DU-145 prostate; 94.1% in the experiment on K-562 leukemia. In addition, the growth in the experiment on MALME-3M melanoma was 93.1%; with RXF 393 renal, 101%; with SF-268 CNS it was 98.9%; in the experiment with SF-295 CNS, 96.3%; with SF-539 CNS, 94.6%; with UACC-257 melanoma, 104%. Also, in the experiment with M14 melanoma, the growth was 101%.
`O=c1cc(-c2ccccc2)[nH]c2c1CCCC2`: the growth in the experiment on NCI-H23 lung is 32.1%; in the experiment on NCI-H226 lung, 54.3%; in the experiment with NCI-H322M lung, 50.8%; in the experiment on HOP-62 NSCLC, 28.8%; in the experiment with NCI-H460 lung it was 7.59% (active); in the experiment with HOP-92 NSCLC it was 46.7%. In addition, the growth in the experiment with NCI-H522 lung was 13.6%; with A549/ATCC NSCLC, 36.6%; in the experiment with 786-0 renal it was 36.4%; with COLO 205 colon it was -10.1% (active); in the experiment with DU-145 prostate, 21.2%; in the experiment on K-562 leukemia, 23.2%. The growth in the experiment on MALME-3M melanoma was 31.6%; in the experiment with MDA-MB-231 breast, 33.8%; with RXF 393 renal, -21.7% (active); with SF-268 CNS, 57.3%; in the experiment with SF-295 CNS, 18.1%; in the experiment with SF-539 CNS it was 3.77% (active). The figures for the growth in the experiment with UACC-257 melanoma and in the experiment with M14 melanoma were 46.9% and 8.23% (active), respectively.
On to `CC(C)CCCC(=O)O`, for which the growth with NCI-H23 lung is 106%; in the experiment on NCI-H226 lung, 101%; in the experiment on NCI-H322M lung, 93.4%; in the experiment with HOP-62 NSCLC it was 102%; with NCI-H460 lung, 102%; in the experiment on HOP-92 NSCLC, 73.9%. Moreover, the growth with NCI-H522 lung is 103%; in the experiment on A549/ATCC NSCLC, 105%; in the experiment with 786-0 renal it was 116%; in the experiment on COLO 205 colon it was 112%; in the experiment on DU-145 prostate it was 111%; with K-562 leukemia it was 135%. Moreover, the growth in the experiment with MALME-3M melanoma is 98.5%; in the experiment on MDA-MB-231 breast it was 123%; with RXF 393 renal, 93%; in the experiment on SF-268 CNS it was 106%; in the experiment with SF-539 CNS it was 98.5%; in the experiment with UACC-257 melanoma it was 117%. Also, the growth in the experiment on M14 melanoma is 119%.
`CN(C)Cc1cc(C(C)(C)CC(C)(C)C)ccc1O`: the growth with NCI-H23 lung was 91%; in the experiment on NCI-H226 lung, 91.2%; in the experiment with NCI-H322M lung, 100%; with HOP-62 NSCLC, 91.6%; with NCI-H460 lung, 100%; in the experiment with HOP-92 NSCLC, 77.1%. Further, the growth is 68.4% in the experiment with NCI-H522 lung; 111% in the experiment with A549/ATCC NSCLC; 92.9% in the experiment on 786-0 renal; 97.1% in the experiment with COLO 205 colon; 126% in the experiment on DU-145 prostate; 108% with K-562 leukemia. Besides, the growth with MALME-3M melanoma is 100%; in the experiment on MDA-MB-231 breast it was 96.9%; with RXF 393 renal, 138%; with SF-268 CNS it was 106%; in the experiment on SF-295 CNS, 95.6%; with SF-539 CNS it was 90.8%. Besides, the growth in the experiment on UACC-257 melanoma is 112%; with M14 melanoma it was 98%.
For `CSc1[nH]c(=O)ncc1F`, the growth in the experiment with NCI-H23 lung was 101%; with NCI-H226 lung, 99.7%; in the experiment with NCI-H322M lung, 97.8%; in the experiment on HOP-62 NSCLC it was 109%; with NCI-H460 lung, 106%; in the experiment with HOP-92 NSCLC, 116%. The growth with NCI-H522 lung is 100%; with A549/ATCC NSCLC, 93.3%; with 786-0 renal it was 104%; with COLO 205 colon, 110%; with DU-145 prostate it was 106%; in the experiment with K-562 leukemia it was 111%. The growth in the experiment on MALME-3M melanoma was 97.8%; with RXF 393 renal it was 105%; in the experiment on SF-295 CNS, 97.4%; in the experiment on SF-539 CNS, 95.7%; in the experiment with UACC-257 melanoma, 72.8%; in the experiment with M14 melanoma, 103%.
